Pf Dd2 inh = inhibitors of Plasmodium falciparum Dd2 growth | AID 1347417 | 120,000 compounds, 4.3% hits | Potency, µM (highest dose often 28.9 µM), inactives show at the top dose activity, negative = inhibition, hits mostly inhibitors | P. falciparum Dd2 growth, SYBR Green, 72 h; active = well fitted inhibition curve with a large enough effect;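 also: plate controls were DMSO vehicle for no effect and reference drug for full effect; nearly all actives have a fitted effect of over 65% in size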
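Readout: SYBR Green fluorescence, 485 nm excitation, 535 nm emission, after ~16 h lysis at 37C. Before that, Dd2-infected red cells (2.5% hematocrit) grew 72 h with compound, 29 uM top final concentration.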
An asterisk follows results filed as active; i = inactive; [ ] = dose if it differs, or a comment. This is one part of a sample in which hits are shown more often than they occur. Potency is read from the fitted curve at half-maximal effect.

SMILES	Pf Dd2 inh
CC(CCc1ccccc1)NC(=O)CC(c1cccc2c1OCO2)c1c[nH]c2ccccc12 (stereo not drawn)	-15%
CCC(=O)N1CCN(C2CCN(Cc3cccnc3)C2=O)CC1 (stereo not drawn)	-3%
O=C(Cc1cccc(F)c1)Nc1ccc2ncnc(N3CCCCC3)c2c1	-14%
CC(C)C(=O)N1CCC(CC(=O)NCc2ccccc2)C1 (stereo not drawn)	83%
CCN(Cc1ccccn1)C(=O)c1csc2nc(-c3cc(C)ccc3C)cn12	-20%
Cc1cc(C)c(Cn2c(C3CC(=O)N(c4ccc(F)cc4)C3)nc3ccccc32)c(C)c1 (stereo not drawn)	i
COc1ccc(OCc2nc(C(=O)N3CCCC(C(C)(C)O)C3)co2)cc1 (stereo not drawn)	-4%
COc1cccc(CN2C(=O)OC3(CCN(C(C)=O)CC3)C2(C)c2cccnc2)c1 (stereo not drawn)	-6%[44.1 µM]
O=C1CC(c2ccccc2)N(C(=O)c2cccs2)CCCCCN1 (stereo not drawn)	-7%
COCCCNC(=O)N1CCc2nn(CC3CC3)c(=O)n2CC1	-2%
COc1ccc(OC)c(NC(=O)c2cccn2-c2nnc(N3CCCCC3)s2)c1	-25%
CC(C)OCCCNC(=O)C1Cn2cccc2C(=O)N1Cc1cccnc1 (stereo not drawn)	-13%
O=C(CC(c1ccccc1)c1ccccc1F)N1CCSCC1 (stereo not drawn)	-14%
Cc1nn(Cc2ccccc2)c(C)c1[C@@H]1C=C[C@@H](NS(=O)(=O)c2cccs2)C1	13µM*
COCCN1C(=O)CS(=O)(=O)C12CCN(C(=O)c1ccc(OC)cc1OC)CC2	-6%
CCNC(=O)N1CCC(N2C(=O)C3(CCCC3)C2c2ccccc2)CC1 (stereo not drawn)	11µM*
O=C(Cn1cc(C(F)(F)F)ccc1=O)N1CCn2nc(CO)cc2C1	-2%
O=C1CO[C@H](c2ccc(NC(=O)C3CCCCC3)cc2)[C@@H](CO)N1	14%[44.1 µM]
CC(C)NC[C@H]1O[C@@H](CO)[C@@H](O)[C@H]1N1CCOCC1	10%[44.1 µM]
O=C(O)C[C@@H]1CCN(C(=O)COc2ccccc2)C[C@@H]1CCN1CCN(c2ccc(F)cc2)CC1	-1%
COc1ccccc1N1CCN(C(=O)c2cnn(-c3cccc(Cl)c3)c2C2CCN(C(=O)OC(C)(C)C)CC2)CC1	7.9µM*
Cc1ccc(-c2noc(-c3ccc(NCC4CCCO4)c([N+](=O)[O-])c3)n2)cc1 (stereo not drawn)	18%
COc1ccc(N2CCN(C(=O)CCS(=O)(=O)c3cc(Br)cc4c3N(C(=O)C3CC3)CC4)CC2)cc1	5µM*
COc1ccc(Nc2cc3c(cn2)CN(Cc2ccncc2)CCN3)cn1	-6%[44.1 µM]
Cc1ccc(-c2onc(C)c2C)cc1S(=O)(=O)N1CCCCC1	41%
SMILES	Pf Dd2 inh
CCOC(=O)c1[nH]ncc1C1CC(=O)Nc2n[nH]c(-c3ccccc3)c21 (stereo not drawn)	-5%
CC(C)n1cc(CN2CCCCCNC(=O)[C@@H]3CCC[C@@H]32)c2ccccc21	i
COc1ccc(-c2nn(-c3ccccc3)cc2CN2CCC(CO)CC2)c(F)c1	i
CCCCC(=O)NC1CCN(c2cnn(C)c(=O)c2)CC1	7%
Cc1ccc(OCc2nc(C3CCNC3)no2)cc1 (stereo not drawn)	-1%
FC(F)(F)c1ccc(N2C3CCC2CN(Cc2ccc(-c4ccsc4)cc2)C3)cc1	2%
O=C(Cn1cccc1-c1nc(-c2ccc3c(c2)OCO3)no1)Nc1cc(F)cc(F)c1	5µM*
CN1CCC2(C1)CN(Cc1ccccc1)c1ccc(C(=O)NCc3cccs3)cc12 (stereo not drawn)	7.1µM*
C[C@H](O)c1c(-c2ccc(F)cc2)noc1C(=O)N1CCC1	-9%[44.1 µM]
c1ccc(CN2CCNc3cc(-c4cccnc4)ncc3C2)cc1	-12%[44.1 µM]
O=C(Cn1nnc(-c2ccc(Cl)cc2)n1)NCc1ccc(F)cc1	-4%
CS(=O)(=O)N(Cc1cccnc1)C1CN(C(=O)Nc2ccc3c(c2)OCCO3)C1	-11%
COCC(=O)Nc1ccc([C@H]2OCC(=O)N(CC(C)C)[C@@H]2CO)cc1	i
CCOC(=O)C1=C(C)N=C2SC=C(CC(=O)Nc3ccc(OC)cc3)N2C1c1cccc(OC)c1 (stereo not drawn)	-11%
Oc1ccccc1CN1CCOC[C@H]1c1ncc(-c2ccc(F)cc2F)[nH]1	3.2µM*
Cc1ccccc1NC(=O)N(C)CC1CCOCC1	-6%
COc1ccc(O[C@H]2COCCN(C(=O)c3cccc(F)c3)C2)cc1	-6%[44.1 µM]
Cc1ccc(N2C(=S)N[C@H]3[C@@H](O)[C@H](O)C[C@@H](C(=O)N4CCCCC4)[C@H]32)cc1	i
Cc1ccc(NS(=O)(=O)c2ccc3[nH]c4c(c3c2)CCCCCC4)cc1	i
O=C(/C=C/c1ccccc1)Nc1nc2n(n1)C(c1ccc(Cl)cc1)C=C(c1ccccc1)N2 (stereo not drawn)	11µM*
COc1ccc2cc(CN3CCCC(C#N)C3)c(-c3cccs3)nc2c1 (stereo not drawn)	-17%
CC1CCC(NC(=O)C2(c3ccc(NS(C)(=O)=O)cc3)CCCCC2)CC1 (stereo not drawn)	-19%
Cc1cccc(CN2CCCCC23Cc2ccccc2CNC3=O)n1 (stereo not drawn)	10µM*
COc1ccc(C2Cn3nnc(C(=O)N4CCC(C(=O)NCC5CC5)CC4)c3CO2)cc1 (stereo not drawn)	i
COC[C@@H]1CN(C(=O)c2cccc(C#N)c2)C[C@H]1c1ccccn1	2%
SMILES	Pf Dd2 inh
COc1cccc(NC(=O)c2cccc3c(=O)c4c([nH]c23)CCCC4)c1	0.89µM*
CCN(C(=O)Cn1c(SCC(=O)NCc2ccccc2)nc2ccccc21)c1cccc(C)c1	-23%
CCCn1cc(CNC(=O)c2ccc(CC3CCCNC3)cc2)cn1 (stereo not drawn)	i
CC(=O)NCC(=O)N[C@@H]1CN(Cc2ccccc2)C[C@H]1CO	6%
COc1ccc(C2Cn3nnc(-c4noc(COc5cccc(C)c5)n4)c3CO2)cc1 (stereo not drawn)	10µM*
CCc1ccccc1S(=O)(=O)N1CCC(n2cnnc2CCOC)CC1	1%
COc1ccc2c(c1)CN(Cc1ccccc1)CC[C@H]1COC(=O)N21	-10%[44.1 µM]
COc1ccc(-c2cc(-c3c(C)noc3C)c3cncn3c2)cc1OC	7.1µM*
O=C(CCCc1ccccc1)Nc1cccc(-c2nnc3n2CCCC3)c1	4.5µM*
CCOc1ccc2c(n1)CCN(C(=O)Nc1cc(C)ccc1C)C2	-15%
COc1ccc(CNC2CN(C(=O)OC(C)(C)C)C2)cc1	-12%
O=C(c1ccc(Cl)cc1)N1CC2(CCN(C3COC3)C2)Cc2ccccc21 (stereo not drawn)	-23%
Cc1cnc(CCNC(=O)c2n[nH]c3ccccc23)n1C1CCCC1	3.2µM*
O=C(CCC1CCCC1)N1CCC2(CCCCO2)CC1	-2%
COCCCNC(=O)N1CCCCCCN(C)C(=O)CC1	-1%
COc1ccc(-c2noc(C(=O)N(C)C)c2[C@H](C)O)cc1	0%[44.1 µM]
Cc1ccc(OCCSc2nc3ccc(NC(=O)c4cccs4)cc3s2)cc1	1µM*

Source: PubChem
